± gives the standard deviation of the averaged measurements. Whole data set: some 25,000 sequences, median “ln(normalized median fluorescence intensity)” near 7.9, cut for the highest 2% near 11. The sample holds the highest values, similar sequences and a random draw of the others, so the mix is not that of the screen.
Test system: PfAP2-I AP2 domain 3 (GST-tagged)
Assay: gcPBM binding intensity (ln(normalized median fluorescence intensity)); higher = stronger DNA binding
Procedure, shortened: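 For binding intensity, the highest Masliner-normalised natural-log median intensity across replicate spots of either probe orientation was taken. Protein bound to the array was stained with Alexa488 anti-GST antibody and scanned at 488 nm. The protein, GST-tagged P. falciparum DNA-binding domains from E. coli at about 25 μg on average, had been applied for 1 h to an Agilent 4 × 180k array of primer-extended double-stranded 36-bp intergenic genomic probes and negative controls.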

Sequence | gcPBM binding intensity (ln)
ACATTTACAAGGAAAGTGCATATAAGAAAAATAAAA [GTGCAC_site9587] | 10.2 ± 0.11
AATACACATAATACATGTACTCACATTGTTATAACA [XGTACX_site4129] | 8.04 ± 0.53
TTTTTTTTTTTTGAAACATGCATTGTTTTATTCTTA [TGCATGCA_site15] | 7.99 ± 0.85
TATGGATAAATAAATACACACATAAATTTAAATATA [CACACA_site1282] | 7.57 ± 0.61
TATTATATTTGTATGTGTACTTATATGGTTGTAATA [XGTACX_site4548] | 7.87 ± 0.26
TTTTCATATTATAGTGCACACAAAAATATATATATG [CACACA_site8929] | 11.5 ± 0.47
TAATATATAACGTGCACACACACATCTACGTATGAA [CACACA_site5080] | 10.82 ± 0.099
ATTAAGACACATTGCACACGTGCACCCATAGAAAAA [CACACA_site408] | 11.02 ± 0.099
TATCAAAGTAGAAGAGATCGATGTCATATTGTGATG [GTGCAC_negctrl_site42] | 7.73 ± 0.75
AGGTGCAAAAATAAAACATGCAAAAATAAAAATGAA [TGCATGCA_site502] | 10.9 ± 0.65
TATTAAAAGTAAAAAACACACATGGATATATACATA [CACACA_site3959] | 7.67 ± 0.64
TTTCATATTTTGTCCTGTTTTTTTTTTTTTTTTCTT [CACACA_negctrl_site993] | 7.53 ± 0.59
ATATAGAAAATGCATACACACTTTATAAATATATTT [CACACA_site6553] | 7.92 ± 0.53
TTTTCTTTTTTTTTTGTGCACATAATATATAATTAT | 10.8 ± 0.14
AAATTAAAGATAAAAGTGCAAAATTATAAATTTATT | 9.64 ± 0.071
ACCAATAAATATTTGGTGCATACATATATATATATA | 10.31 ± 0.064
TATATATATATATATTGTACACATTGTGTTTAAATA [XGTACX_site5104] | 9.43 ± 0.44
ATAAATTCATATATGAGTACTAAAAATATCTTTTTC [XGTACX_site5541] | 7.61 ± 0.45
TTTTACATATACATGTGTACATAACAAAGAATGTTT [XGTACX_site2406] | 7.88 ± 0.57
TCTTTTTTTTTTATTTGTACTTATTTTTTTCAAAAA [XGTACX_site3403] | 8.24 ± 0.51
AAAATTGTGCTTTCACGGACACAAGATCGAAATAGA [XGTACX_site4068] | 8.62 ± 0.16

Sequence | gcPBM binding intensity (ln)
TAAATTAATACCTATGCACACATTTTTTTTTTTAAA [CACACA_site1238] | 8.32 ± 0.47
TAATAAATCAAATGCACACACACAAAAAAAAAAAAA [CACACA_site161] | 9.24 ± 0.38
TTTTGTTTTTGTAGAGTGCATAAAGAAGATATGTAT | 11.1 ± 0.86
AACAACAACTAATATGCACACATTTAAAAACAAAAT [CACACA_site2440] | 9.42 ± 0.26
TTGTTCATTATGCACAGTACATAAAAAGTAAAAAAA [XGTACX_site2403] | 10 ± 0.65
ATATATATATATGCATGTACATATATTTGTTATATC [XGTACX_site3197] | 9.22 ± 0.27
TTTTTAATCAGAAATATTTATTAAAGAATTTTATAG [GTGCAC_negctrl_site725] | 7.32 ± 0.34
GGATTATTTATAGGAGTGCATACATATATATATATA [GTGCAC_site9454] | 9.76 ± 0.071
CATATATATATATGAACACACAAAAAGAATATTTCC [CACACA_site1493] | 7.62 ± 0.63
TAAACATAAATATGCACACATATACATATATTCATA [CACACA_site2667] | 8.69 ± 0.099
TTAATATAACTTTTTGCACACTTAATTTTTTTTTTT [CACACA_site3364] | 9.32 ± 0.085
ATGTATATTTTTATGTGTACGTAATAAAACATAATA [XGTACX_site7777] | 8.33 ± 0.27
GGAAATTTCAATATTTGTACATATATATATATATAT [XGTACX_site3222] | 9.56 ± 0.6
TAGGCGTTTAATAAAAGTACCCACACATATATTATT [XGTACX_site1932] | 7.68 ± 0.49
TTATGTTCTTTAAAACCACACACCCCCCAACCCCCC [CACACA_site8742] | 10.9 ± 0.44
ATGAGTGCACAAATATATATATATATATATATATAT [CACACA_negctrl_site404] | 11 ± 0.56
TCGTTATCCATCTTCACACATATATATAGTAATATA [CACACA_site5492] | 8.27 ± 0.49
TCAACACACGTGGAATGTACTTTAGTATAAGAATTC [XGTACX_site7842] | 7.74 ± 0.64
AAAAAAGACCATGTTAGTACATAAGATTTTTTTCAT [XGTACX_site4298] | 7.53 ± 0.57
AAAAATTAACAAAAGGTGCAATTTATTTATTAACGG | 10.3 ± 0.5
